Residual activity data for 1 molecule are collected here from ChEMBL document CHEMBL2218924, “A broad activity screen in support of a chemogenomic map for kinase signalling research and drug discovery” (Biochem J, 2013).

Experiment [1] addresses T1, Ephrin type-B receptor 1 (Homo sapiens) (UniProt P54762).
T1 sequence (whole entry): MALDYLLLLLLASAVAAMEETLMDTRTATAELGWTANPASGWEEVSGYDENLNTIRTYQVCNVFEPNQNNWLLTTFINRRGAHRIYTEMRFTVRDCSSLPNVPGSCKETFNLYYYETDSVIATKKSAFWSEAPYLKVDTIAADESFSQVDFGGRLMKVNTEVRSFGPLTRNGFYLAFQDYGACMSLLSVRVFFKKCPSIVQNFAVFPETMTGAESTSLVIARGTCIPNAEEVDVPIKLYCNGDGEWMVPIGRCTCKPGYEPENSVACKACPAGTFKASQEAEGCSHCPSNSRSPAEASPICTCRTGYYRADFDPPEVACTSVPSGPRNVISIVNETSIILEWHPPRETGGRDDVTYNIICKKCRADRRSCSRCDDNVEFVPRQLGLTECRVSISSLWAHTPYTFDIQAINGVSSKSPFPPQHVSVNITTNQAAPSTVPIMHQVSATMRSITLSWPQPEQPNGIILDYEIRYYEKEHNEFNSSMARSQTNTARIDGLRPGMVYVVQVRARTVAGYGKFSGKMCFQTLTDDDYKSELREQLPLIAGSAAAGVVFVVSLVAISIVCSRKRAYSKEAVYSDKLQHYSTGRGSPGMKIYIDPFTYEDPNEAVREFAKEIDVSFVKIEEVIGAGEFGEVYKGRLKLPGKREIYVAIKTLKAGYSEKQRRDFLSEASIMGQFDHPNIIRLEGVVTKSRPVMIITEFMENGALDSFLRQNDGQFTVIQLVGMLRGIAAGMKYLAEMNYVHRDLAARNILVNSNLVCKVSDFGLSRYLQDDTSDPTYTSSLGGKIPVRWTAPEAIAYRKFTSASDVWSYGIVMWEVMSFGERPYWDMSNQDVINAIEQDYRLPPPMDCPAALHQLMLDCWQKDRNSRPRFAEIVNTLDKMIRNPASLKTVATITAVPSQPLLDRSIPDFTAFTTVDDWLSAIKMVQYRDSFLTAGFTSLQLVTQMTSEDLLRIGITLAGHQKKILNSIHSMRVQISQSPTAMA
As to conditions: at 10 µM; call rule not given here.

The target of experiment [2] is T2, Ephrin type-B receptor 2 (Homo sapiens) (UniProt P29323).
T2 sequence (whole entry): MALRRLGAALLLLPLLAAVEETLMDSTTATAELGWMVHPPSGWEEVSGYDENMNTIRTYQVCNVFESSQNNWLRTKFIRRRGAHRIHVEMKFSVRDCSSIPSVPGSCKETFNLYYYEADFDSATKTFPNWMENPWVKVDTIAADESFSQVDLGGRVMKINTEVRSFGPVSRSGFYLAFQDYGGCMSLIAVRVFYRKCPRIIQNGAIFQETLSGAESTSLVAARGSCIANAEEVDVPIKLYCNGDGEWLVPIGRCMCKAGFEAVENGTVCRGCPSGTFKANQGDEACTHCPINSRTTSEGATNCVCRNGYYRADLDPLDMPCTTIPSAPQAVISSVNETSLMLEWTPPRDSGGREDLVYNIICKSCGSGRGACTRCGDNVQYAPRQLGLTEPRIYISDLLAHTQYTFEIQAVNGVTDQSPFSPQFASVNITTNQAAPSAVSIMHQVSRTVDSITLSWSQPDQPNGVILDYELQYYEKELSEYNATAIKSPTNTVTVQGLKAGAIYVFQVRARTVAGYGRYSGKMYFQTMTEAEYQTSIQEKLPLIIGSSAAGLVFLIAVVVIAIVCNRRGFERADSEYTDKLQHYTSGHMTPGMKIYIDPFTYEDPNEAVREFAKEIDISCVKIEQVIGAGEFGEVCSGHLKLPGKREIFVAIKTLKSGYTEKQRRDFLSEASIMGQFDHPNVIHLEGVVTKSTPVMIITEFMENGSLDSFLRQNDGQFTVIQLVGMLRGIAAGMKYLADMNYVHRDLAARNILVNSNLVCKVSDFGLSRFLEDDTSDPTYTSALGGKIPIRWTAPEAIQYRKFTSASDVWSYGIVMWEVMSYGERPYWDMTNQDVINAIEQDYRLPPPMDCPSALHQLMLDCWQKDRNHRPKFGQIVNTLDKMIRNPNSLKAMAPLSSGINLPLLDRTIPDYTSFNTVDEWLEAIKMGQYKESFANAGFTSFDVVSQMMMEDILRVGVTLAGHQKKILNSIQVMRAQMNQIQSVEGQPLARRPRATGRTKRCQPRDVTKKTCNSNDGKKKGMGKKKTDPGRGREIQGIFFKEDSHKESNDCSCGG
As to conditions: at 1 µM.

Experiment [3] addresses T2, Ephrin type-B receptor 2 (Homo sapiens). As to conditions: at 10 µM.
Experiment [4] deals with T3, Ephrin type-B receptor 3 (Homo sapiens) (UniProt P54753).
T3 sequence (whole entry): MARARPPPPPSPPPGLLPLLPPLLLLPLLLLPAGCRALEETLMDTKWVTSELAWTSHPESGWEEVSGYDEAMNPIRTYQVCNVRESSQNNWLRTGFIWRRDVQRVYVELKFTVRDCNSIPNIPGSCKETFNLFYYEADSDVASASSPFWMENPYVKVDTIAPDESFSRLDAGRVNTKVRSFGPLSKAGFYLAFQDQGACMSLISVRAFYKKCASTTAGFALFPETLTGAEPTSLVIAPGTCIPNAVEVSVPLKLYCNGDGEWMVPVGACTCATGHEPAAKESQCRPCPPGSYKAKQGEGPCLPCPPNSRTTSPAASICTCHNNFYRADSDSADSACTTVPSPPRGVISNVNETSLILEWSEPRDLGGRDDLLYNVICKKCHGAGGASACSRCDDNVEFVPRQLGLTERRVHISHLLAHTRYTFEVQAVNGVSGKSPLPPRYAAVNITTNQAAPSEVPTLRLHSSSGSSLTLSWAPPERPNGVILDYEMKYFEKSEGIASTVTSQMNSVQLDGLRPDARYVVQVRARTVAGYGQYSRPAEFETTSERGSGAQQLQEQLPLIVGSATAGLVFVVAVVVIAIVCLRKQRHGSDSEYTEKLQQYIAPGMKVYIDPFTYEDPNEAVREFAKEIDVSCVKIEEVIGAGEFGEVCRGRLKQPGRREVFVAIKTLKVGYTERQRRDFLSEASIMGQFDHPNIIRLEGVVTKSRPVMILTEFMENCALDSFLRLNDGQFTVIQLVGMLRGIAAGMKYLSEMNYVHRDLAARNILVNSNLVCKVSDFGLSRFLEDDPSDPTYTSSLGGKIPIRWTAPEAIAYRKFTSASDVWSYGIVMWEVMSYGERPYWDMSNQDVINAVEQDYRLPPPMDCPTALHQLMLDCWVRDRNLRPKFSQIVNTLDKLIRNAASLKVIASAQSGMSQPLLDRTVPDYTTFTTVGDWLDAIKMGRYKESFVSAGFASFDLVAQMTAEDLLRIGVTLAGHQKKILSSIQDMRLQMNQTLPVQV
Conditions: at 1 µM.

Experiment [5] has as its target T3, Ephrin type-B receptor 3 (Homo sapiens). As to conditions: at 10 µM.
The target in experiment [6] is T4, Ephrin type-B receptor 4 (Homo sapiens) (UniProt P54760).
T4 sequence (whole entry): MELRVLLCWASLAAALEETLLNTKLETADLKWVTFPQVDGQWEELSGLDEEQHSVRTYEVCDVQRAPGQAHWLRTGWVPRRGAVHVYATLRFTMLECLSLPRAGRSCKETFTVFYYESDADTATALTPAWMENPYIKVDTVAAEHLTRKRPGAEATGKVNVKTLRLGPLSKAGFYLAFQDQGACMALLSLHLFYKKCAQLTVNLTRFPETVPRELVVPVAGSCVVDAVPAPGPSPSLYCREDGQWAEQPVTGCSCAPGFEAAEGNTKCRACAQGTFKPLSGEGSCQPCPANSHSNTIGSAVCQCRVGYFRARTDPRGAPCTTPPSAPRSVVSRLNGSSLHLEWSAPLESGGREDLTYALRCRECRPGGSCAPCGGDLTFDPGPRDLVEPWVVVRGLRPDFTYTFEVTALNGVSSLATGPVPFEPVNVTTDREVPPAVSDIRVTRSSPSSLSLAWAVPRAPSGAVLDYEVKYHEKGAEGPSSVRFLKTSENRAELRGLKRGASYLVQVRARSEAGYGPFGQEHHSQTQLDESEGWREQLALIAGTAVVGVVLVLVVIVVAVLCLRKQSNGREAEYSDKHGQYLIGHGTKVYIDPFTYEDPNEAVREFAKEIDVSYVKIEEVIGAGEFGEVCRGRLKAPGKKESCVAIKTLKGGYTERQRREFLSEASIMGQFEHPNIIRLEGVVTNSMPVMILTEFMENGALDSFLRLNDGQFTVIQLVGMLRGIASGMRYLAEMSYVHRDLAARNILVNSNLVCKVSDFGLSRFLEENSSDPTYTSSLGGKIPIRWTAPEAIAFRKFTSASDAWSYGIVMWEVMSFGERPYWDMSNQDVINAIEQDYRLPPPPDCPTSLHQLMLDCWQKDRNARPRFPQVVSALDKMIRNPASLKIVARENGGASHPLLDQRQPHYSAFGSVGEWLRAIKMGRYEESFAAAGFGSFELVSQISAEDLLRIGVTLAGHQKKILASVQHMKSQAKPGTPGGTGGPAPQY
Conditions: at 1 µM.

The target of experiment [7] is T4, Ephrin type-B receptor 4 (Homo sapiens). Conditions: at 10 µM.
Experiment [8] addresses Receptor tyrosine-protein kinase erbB-4 (Homo sapiens) (UniProt Q15303). As to conditions: at 1 µM.
Experiment [9] shares this target. As to conditions: at 10 µM.
Experiment [10] deals with Focal adhesion kinase 1 (Homo sapiens) (UniProt Q05397). As to conditions: at 1 µM.

As a reminder, the residual activity is the signal under treatment as a percentage of the control signal.

Chain of Receptor tyrosine-protein kinase erbB-4 (Homo sapiens) (Q15303 whole entry): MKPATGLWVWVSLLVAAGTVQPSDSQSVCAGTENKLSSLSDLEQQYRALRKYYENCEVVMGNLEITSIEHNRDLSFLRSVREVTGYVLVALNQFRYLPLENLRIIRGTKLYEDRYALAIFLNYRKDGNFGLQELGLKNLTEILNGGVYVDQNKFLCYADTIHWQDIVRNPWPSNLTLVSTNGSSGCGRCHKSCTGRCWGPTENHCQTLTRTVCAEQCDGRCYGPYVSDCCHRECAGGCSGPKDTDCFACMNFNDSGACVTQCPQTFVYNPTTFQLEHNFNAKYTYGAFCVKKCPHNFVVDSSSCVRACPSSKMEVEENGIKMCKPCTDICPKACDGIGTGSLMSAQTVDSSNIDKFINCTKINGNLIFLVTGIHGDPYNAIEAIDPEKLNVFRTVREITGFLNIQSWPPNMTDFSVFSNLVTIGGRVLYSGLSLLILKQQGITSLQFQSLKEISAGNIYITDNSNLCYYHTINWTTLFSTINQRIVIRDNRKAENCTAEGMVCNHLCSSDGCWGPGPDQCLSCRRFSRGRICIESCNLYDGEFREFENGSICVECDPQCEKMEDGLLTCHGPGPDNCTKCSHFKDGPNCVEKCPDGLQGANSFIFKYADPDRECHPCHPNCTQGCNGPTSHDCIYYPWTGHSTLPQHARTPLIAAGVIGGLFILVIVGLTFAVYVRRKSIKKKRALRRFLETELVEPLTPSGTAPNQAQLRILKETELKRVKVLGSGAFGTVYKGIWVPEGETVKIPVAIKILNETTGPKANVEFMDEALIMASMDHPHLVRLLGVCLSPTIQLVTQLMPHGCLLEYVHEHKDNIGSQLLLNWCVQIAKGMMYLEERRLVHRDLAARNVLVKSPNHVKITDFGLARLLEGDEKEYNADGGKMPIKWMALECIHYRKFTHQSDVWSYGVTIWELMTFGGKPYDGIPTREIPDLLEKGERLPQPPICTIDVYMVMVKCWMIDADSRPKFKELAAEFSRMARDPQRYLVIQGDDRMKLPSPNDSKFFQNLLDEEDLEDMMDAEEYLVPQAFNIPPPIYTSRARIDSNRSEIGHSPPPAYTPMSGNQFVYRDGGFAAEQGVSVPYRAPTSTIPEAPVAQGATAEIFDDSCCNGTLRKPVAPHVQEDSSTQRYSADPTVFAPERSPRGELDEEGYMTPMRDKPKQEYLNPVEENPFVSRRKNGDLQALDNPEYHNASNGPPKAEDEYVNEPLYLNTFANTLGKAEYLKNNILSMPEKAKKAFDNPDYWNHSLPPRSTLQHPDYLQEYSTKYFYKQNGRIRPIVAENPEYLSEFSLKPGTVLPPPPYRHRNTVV
Chain of Focal adhesion kinase 1 (Homo sapiens) (Q05397 2-1052 limits assumed): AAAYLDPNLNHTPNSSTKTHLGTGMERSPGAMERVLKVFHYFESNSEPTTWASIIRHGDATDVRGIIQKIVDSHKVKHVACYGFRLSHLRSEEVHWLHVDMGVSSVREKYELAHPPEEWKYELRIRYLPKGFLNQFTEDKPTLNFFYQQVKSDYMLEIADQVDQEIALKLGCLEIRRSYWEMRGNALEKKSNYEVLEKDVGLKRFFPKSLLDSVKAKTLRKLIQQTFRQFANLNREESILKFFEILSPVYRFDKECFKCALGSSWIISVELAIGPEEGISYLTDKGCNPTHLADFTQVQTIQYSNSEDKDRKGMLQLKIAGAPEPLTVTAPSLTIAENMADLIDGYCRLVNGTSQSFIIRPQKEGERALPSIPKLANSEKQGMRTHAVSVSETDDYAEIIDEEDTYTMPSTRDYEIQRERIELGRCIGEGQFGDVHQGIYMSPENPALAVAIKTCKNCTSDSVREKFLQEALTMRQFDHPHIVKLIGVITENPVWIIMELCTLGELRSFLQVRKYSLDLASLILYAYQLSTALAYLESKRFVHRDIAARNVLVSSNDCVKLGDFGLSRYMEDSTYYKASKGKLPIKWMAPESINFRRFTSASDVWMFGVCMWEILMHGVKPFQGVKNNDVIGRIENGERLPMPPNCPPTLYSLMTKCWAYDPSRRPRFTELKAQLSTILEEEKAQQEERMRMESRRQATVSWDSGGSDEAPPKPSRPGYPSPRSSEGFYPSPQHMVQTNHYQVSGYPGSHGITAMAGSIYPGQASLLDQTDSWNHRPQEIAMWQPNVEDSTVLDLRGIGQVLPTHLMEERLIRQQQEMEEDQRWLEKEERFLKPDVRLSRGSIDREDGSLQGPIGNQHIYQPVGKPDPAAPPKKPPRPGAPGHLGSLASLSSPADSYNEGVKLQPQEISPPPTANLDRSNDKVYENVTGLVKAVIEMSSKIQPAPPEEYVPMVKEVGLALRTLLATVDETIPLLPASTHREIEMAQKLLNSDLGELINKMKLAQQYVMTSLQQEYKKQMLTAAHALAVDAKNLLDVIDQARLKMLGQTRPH

On to `O=C1c2ccccc2-[n+]2ccc3c([nH]c4ccccc43)c21`, for which the residual activity in [1] was 85%; in experiment [2] it was 114%; in [3], 116%; in [4], 100% (inactive); in experiment [5], 96%; in [6] it was 92%. The residual activity in experiment [7] was 84%; in [8], 69%; in experiment [9], 67%; in experiment [10], 95%.
